# Measurements published in PubChem BioAssay (NCI).
# Compounds without any hit were thinned out: in the full panel of roughly 83,000, 20% have a hit.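 Values shown are percent growth following 48 h exposure of cells in 96-well plates to a single concentration of compound; below 10 was considered active.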 Values without a mark were called inactive. Activity calls are given as the source filed them.
# Key:
# Assay in all cases: NCI-60 one-dose screen, 48 h (100 = growth as untreated, 0 = no growth, -100 = all killed)
# Details in all cases: 10 µM unless noted
# DU-145 prostate = test system: DU-145 prostate
# K-562 leukemia = test system: K-562 leukemia
# MALME-3M melanoma = test system: MALME-3M melanoma
# MDA-MB-231 breast = test system: MDA-MB-231 breast
# RXF 393 renal = test system: RXF 393 renal
# SF-268 CNS = test system: SF-268 CNS
# SF-295 CNS = test system: SF-295 CNS
# SF-539 CNS = test system: SF-539 CNS
# UACC-257 melanoma = test system: UACC-257 melanoma
# M14 melanoma = test system: M14 melanoma
# HCT-15 colon = test system: HCT-15 colon
# HT29 colon = test system: HT29 colon
# SNB-75 CNS = test system: SNB-75 CNS
# SNB-19 CNS = test system: SNB-19 CNS
# U251 CNS = test system: U251 CNS
# PC-3 prostate = test system: PC-3 prostate
# SK-MEL-5 melanoma = test system: SK-MEL-5 melanoma
# UACC-62 melanoma = test system: UACC-62 melanoma
# LOX IMVI melanoma = test system: LOX IMVI melanoma
# SK-MEL-28 melanoma = test system: SK-MEL-28 melanoma
SMILES,growth (DU-145 prostate) [%],growth (K-562 leukemia) [%],growth (MALME-3M melanoma),growth (MDA-MB-231 breast) [%],growth (RXF 393 renal),growth (SF-268 CNS) [%],growth (SF-295 CNS),growth (SF-539 CNS),growth (UACC-257 melanoma) [%],growth (M14 melanoma),growth (HCT-15 colon),growth (HT29 colon),growth (SNB-75 CNS),growth (SNB-19 CNS),growth (U251 CNS),growth (PC-3 prostate) [%],growth (SK-MEL-5 melanoma) [%],growth (UACC-62 melanoma),growth (LOX IMVI melanoma),growth (SK-MEL-28 melanoma) [%]
CCOC(=O)c1nc2c3ccccc3ccn2c1C(=O)OC,104,113,100%,99.9,93.8%,101,106%,100%,102,107%,97%,90.1%,78.9%,91.4%,96.2%,105,96.6,89.4%,109%,96.5
CC1(C)CC(=O)c2c(ccc(C(=O)C[C@@H](N)CO)c2N)O1,18.2,25.9,51.2%,20.4,16.6%,14.9,21.2%,-3.9% (active),16.6,-37.5% (active),4.96% (active),-7.99% (active),63.5%,14%,7.09% (active),24.7,29.4,-9.38% (active),-59% (active),17
FC(F)(F)c1ccc2c(c1)Sc1ccccc1N2,97.1,93.6,100%,99.5,96.6%,92.9,97.2%,97.8%,112,98.3%,92.2%,102%,89%,95.9%,91.5%,93.9,98.1,85.3%,104%,110
O=C(Nc1cccc2cccnc12)c1cc(C(=O)c2ccc(Cl)cc2)n2ccc(-c3ccncc3)cc12,106,113,90.7%,110,104%,97.8,98.9%,99.7%,97.7,96.1%,99.1%,100%,86.6%,104%,103%,95.3,97.2,104%,101%,98.2
CSc1nc2sc3cc(Cl)c(Cl)cc3n2c(=N)c1C#N,107,116,101%,83.7,149%,104,99%,91.3%,99.8,94.3%,104%,94.6%,69.2%,100%,105%,97.6,86.4,82.2%,94.5%,108
Cc1nc(-c2ccccc2)sc1CC#N,116,94.2,128%,116,118%,106,101%,111%,123,125%,102%,105%,113%,103%,100%,108,107,106%,102%,120
NC(=S)Cc1ccccc1,104,97.1,92.7%,101,116%,99.8,91.9%,95.5%,103,98.6%,97.3%,101%,88%,98.2%,100%,102,100,93.9%,0.449% (active),105
O=C1COCCN1c1ccc(NCc2cn(Cc3ccccc3)c3ccccc23)cc1,102,57.3,95.9%,86.7,46.8%,91.9,61.7%,91.8%,75.4,90.2%,90.7%,109%,81.7%,93.2%,86.8%,89,91.5,21.6%,92%,102
CC1Cc2c(ncnc2-n2cnc3ccccc32)N(C)c2ccccc21 (stereo not given),50.3,15.5,64.5%,29.4,34%,49,18.9%,17%,53.1,12.9%,21.6%,0.852% (active),43%,31.5%,23.7%,25.6,20.8,30.9%,44.9%,70.4
C[n+]1c2ccccc2nc2c(N)cc(N)cc21,93.5,36.4,3.51% (active),87.3,112%,24.8,89.5%,48.6%,92.8,96%,110%,84.7%,75.2%,-5.7% (active),8.86% (active),77.6,56.9,93%,77.3%,109
O=C(Nc1ccc(F)cc1)c1ccccc1,104,103,98.8%,105,116%,105,93.4%,99.3%,107,106%,96.6%,114%,106%,101%,102%,108,101,90.8%,105%,101
O=C(Nc1ccc(Nc2ccncc2)cc1)c1ccc([N+](=O)[O-])cc1,68.7,19.5,59.1%,93.5,91.6%,91.9,79.6%,88.8%,96.9,65.1%,77.5%,63.4%,92%,80.1%,38%,70,73.1,15.4%,62.3%,84.9
Cn1cc(-c2nnc(-c3cn(C)c4ncc(Br)cc34)o2)c2ccccc21,103,49.1,75.2%,75.3,70.8%,89.1,89.3%,92.1%,98.5,96.4%,53.3%,87.7%,65.8%,87.6%,94.3%,77.2,80.1,70.8%,92.3%,91.7
CCNC(=O)N1CCc2c(Cl)c3c(c(OC)c2[C@@H]1[C@H]1OCc2c1ccc(OC)c2OC)OCCO3,10.9,10.4,29.6%,43.2,-39.8% (active),45.3,8.12% (active),-41.3% (active),55.3,1.38% (active),26.5%,13.3%,1.79% (active),30.8%,26.1%,20.8,11.4,22.2%,27.5%,54.3
